TDP1 cell CPT = growth inhibition of DT40 Tdp1-/-;hTDP1 cells with camptothecin (screen for TDP1 inhibitors). chicken DT40 Tdp1-/-;hTDP1 cells + 20 nM CPT, ATP luminescence, 48 h. Potency, µM (highest dose often 46.2 µM), hits mostly inhibitors. 420,000 tested, 12% active; also: nearly all actives have a fitted effect of over 55% in size
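Cell growth measured by CellTiter-Glo luminescence after a minimum 48 h, 37 C compound exposure with 20 nM CPT in Tdp1-knockout DT40 cells stably expressing hTDP1, seeded 400/well; qHTS titration format.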
IL-1B inflam inh = inhibitors of inflammasome signaling (IL-1 beta secretion). THP-1 LPS/ATP IL-1B secretion, AlphaLISA, 16 h; active compounds read low. activity change, % at 57.5 µM. 360,000 tested, 4.7% active; in the data active = activity change below about -50%; inconclusive = mostly about -30% to -49%
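THP-1 cells pretreated 1 hr with compounds (up to 57.5 uM final), then stimulated with LPS (250 ng/mL final) plus ATP (1.25 mM final); secreted IL-1B measured by AlphaLISA after 16 hr, decreased signal indicating inhibition.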
DT40 TDP1 no CPT = qHTS for Inhibitors of human tyrosyl-DNA phosphodiesterase 1 (TDP1): qHTS in cells in absence of CPT; DT40 Tdp1-/- hTDP1 cells, no CPT, ATP luminescence, 48 h; Potency, µM (series often up to 46.2 µM), usual class: inhibitors; 420,000 tested, 15% active; AID 686978, 2013; also: nearly all actives have a fitted effect of over 55% in size
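DT40 Tdp1-/-;hTDP1 cells, no CPT (DMSO vehicle only), 400 cells/well; compounds pin-transferred; ≥48 hr, 37 °C; CellTiter-Glo 30 min RT dark, luminescence read.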
HepG2 viability = counter-screen for TGF-b inhibitors: cytotoxicity in HepG2 cells; HepG2 CAGA-GFP viability, ATP luminescence, 18 h; Potency, µM (top dose mostly 46.1 µM), actives largely listed as cytotoxic; 410,000 tested, 0.76% active; AID 588856
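HepG2 CAGA-GFP cells (1000/well, DMEM with 1% FBS) received compound, then TGF-beta at 500 pg/mL final, and were incubated 18 hours at 37 degrees C. Viability was read by CellTiter-Glo luminescence. Media-only wells were set as complete cell-killing and DMSO as no toxicity.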
ASM inhibitor = inhibitors of human secretory acid sphingomyelinase; placental ASM, HMU-PC fluorogenic substrate, 60 min; Potency, µM (titrated, usually from 57.5 µM), hits mostly inhibitors; 340,000 tested, 0.006% active; AID 504937
Target sequence (P17405 47-631 limits assumed): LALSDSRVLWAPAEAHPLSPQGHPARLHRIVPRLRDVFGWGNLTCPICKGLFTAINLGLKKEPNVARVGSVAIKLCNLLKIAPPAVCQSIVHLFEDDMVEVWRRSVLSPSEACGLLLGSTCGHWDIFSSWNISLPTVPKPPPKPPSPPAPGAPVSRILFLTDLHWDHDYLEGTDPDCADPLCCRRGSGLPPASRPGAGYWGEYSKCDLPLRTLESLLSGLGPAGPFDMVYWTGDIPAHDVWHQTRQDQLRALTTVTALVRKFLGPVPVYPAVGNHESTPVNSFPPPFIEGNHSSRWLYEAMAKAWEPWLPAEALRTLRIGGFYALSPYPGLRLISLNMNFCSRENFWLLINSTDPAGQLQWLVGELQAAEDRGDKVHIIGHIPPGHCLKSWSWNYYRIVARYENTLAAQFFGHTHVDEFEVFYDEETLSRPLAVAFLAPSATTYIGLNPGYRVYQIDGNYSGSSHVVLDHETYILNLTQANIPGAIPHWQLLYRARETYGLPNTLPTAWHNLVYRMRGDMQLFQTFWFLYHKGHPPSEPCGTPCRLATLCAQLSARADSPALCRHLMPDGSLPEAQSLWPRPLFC
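qHTS format. ASM enzyme prepared from human placenta hydrolyses the fluorogenic substrate HMU-PC0 (9 uM final) over 60 min at 37 °C after a 10 min compound preincubation.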
TGFb inhibitor = blocks TGF-b signaling; 410,000 tested, 1.2% active; Potency, µM (doses to about 46.1 µM), actives largely listed as inhibitors; HepG2 CAGA-GFP TGF-b/SMAD3 reporter, GFP fluorescence, 18 h; TGF-beta stimulated, 500 pg/mL final; also: nearly all actives have a fitted effect of over 65% in size
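HEPG2 CAGA-GFP reporter cells (1000/well, DMEM with 1% FBS) received compounds, then recombinant TGF-beta at 500 pg/mL final for 18 hours at 37 degrees C. Per-cell GFP summed per well was normalised to unstimulated and stimulated DMSO controls before curve fitting.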
Of the large screens only hits and unclear results are named; the others gave an inactive call. The list is not random: actives were taken first. Their share in the collection is about 19%. Unless noted, calls follow the shape of the dose curve; as a rule, active = well fitted curve in the direction sought with a large enough effect; inconclusive = small, poorly fitted or top-dose-only effect, or another doubt; inactive = no such curve, though single readings can be large; an effect the other way counts as inactive or inconclusive.

Cc1csc(NC(=O)CN2C(=O)c3ccccc3C2=O)c1C(N)=O	none
Cc1cccc(C)c1OCC(=O)N/N=C/c1cccnc1	TDP1 cell CPT inconclusive, DT40 TDP1 no CPT 15µM
CCCCNC(=O)c1onc(CSc2ccc(F)c(F)c2)c1C(=O)O	TDP1 cell CPT 21µM
O=C(CC1C[C@H](C(=O)N2CCOCC2)[C@@]2(CCC3CCCC3)c3[nH]c4ccccc4c3CCN2C1=O)NCC12CC3CC(CC(C3)C1)C2 (stereo partly specified)	TDP1 cell CPT 16µM, IL-1B inflam inh inconclusive, DT40 TDP1 no CPT 16µM
CCOC(=O)C1(Cc2ccccc2C)CCCN(C(=O)c2cc(C3CC3)[nH]n2)C1 (stereo unspecified)	DT40 TDP1 no CPT inconclusive, TGFb inhibitor inconclusive
C/C(=N\NC(=O)COc1ccccc1-c1ccccc1)c1cccnc1	TDP1 cell CPT inconclusive, DT40 TDP1 no CPT 21µM, TGFb inhibitor inconclusive
Cc1ccc(S(=O)(=O)NN2C(=O)c3ccccc3NC2c2ccccc2O)cc1 (stereo unspecified)	none
Fc1cccc(CSc2ccc3nnc(-c4cccnc4)n3n2)c1	TDP1 cell CPT inconclusive, DT40 TDP1 no CPT 16.4µM, TGFb inhibitor inconclusive
O=C1c2ccccc2C(=O)N1CCOc1ccccc1	none
COCc1nnc(NC(=O)c2ccc(S(=O)(=O)N3CCCCCC3)cc2)o1	DT40 TDP1 no CPT inconclusive
O=C(Nc1cccc(C(F)(F)F)c1)Oc1ccc(Cl)c2cccnc12	TDP1 cell CPT 23µM, IL-1B inflam inh -102, DT40 TDP1 no CPT 18µM, HepG2 viability 14µM, TGFb inhibitor 7.1µM
CSc1ccccc1-c1cnc2cccnn12	IL-1B inflam inh -54.3 (no result: ASM inhibitor)
OC(c1cccc(Cl)c1)c1nc(-c2ccc(F)c(Cl)c2)cs1 (stereo unspecified)	TDP1 cell CPT inconclusive, DT40 TDP1 no CPT inconclusive, TGFb inhibitor inconclusive (no result: ASM inhibitor)
COc1ccc(CCN(C)S(=O)(=O)c2cn(C)c(=O)n(C)c2=O)cc1OC	none
CC(=O)Nc1ccc(C(=O)Nc2nc(-c3ccccn3)cs2)cc1	TDP1 cell CPT 16.4µM, DT40 TDP1 no CPT 14.6µM
CCn1nccc1C(=O)Nc1nc2ccccc2n1CCN1CCCCC1	TDP1 cell CPT 35.5µM, IL-1B inflam inh inconclusive, DT40 TDP1 no CPT inconclusive
CCc1ccc(S(=O)(=O)Nc2cccc(-c3ccc(OC)nn3)c2)s1	TDP1 cell CPT 11.6µM, DT40 TDP1 no CPT 9.2µM (no result: IL-1B inflam inh, ASM inhibitor)
CCOC(=O)c1csc(N/N=C2\CCc3ccccc32)n1	TDP1 cell CPT inconclusive, IL-1B inflam inh -92.5, DT40 TDP1 no CPT inconclusive
Cc1cc(-c2ccccc2)nc(N(C)NC(=O)c2ccc(Cl)cc2)c1S(C)(=O)=O	TDP1 cell CPT 14.6µM, DT40 TDP1 no CPT 20.6µM
CC(=O)N(c1ccc(Cl)cc1)C1SC(=O)N(c2ccc(C)cc2)C1=O (stereo unspecified)	TDP1 cell CPT inconclusive (no result: IL-1B inflam inh, HepG2 viability, ASM inhibitor, TGFb inhibitor)
COc1ccc(C2/C=C\CN(C(=O)C3CCCCC3)C(Cc3ccccc3)C(=O)N2Cc2ccc(F)cc2)cc1 (stereo unspecified)	none (no result: TDP1 cell CPT, IL-1B inflam inh, DT40 TDP1 no CPT, ASM inhibitor)
Cc1oc(-c2ccc(Cl)cc2)nc1CS(=O)CC(=O)NCCN1CCCCCC1 (stereo unspecified)	DT40 TDP1 no CPT inconclusive, TGFb inhibitor inconclusive
CC(C)c1ccc(NC(=O)N2CCN(c3ccc(Cl)c(Cl)c3)CC2)cc1	TDP1 cell CPT inconclusive, DT40 TDP1 no CPT 0.92µM (no result: IL-1B inflam inh, ASM inhibitor, TGFb inhibitor)
O=C(Nc1ccccc1)Nc1ccc(Cl)c([N+](=O)[O-])c1	none
COc1cccc(OCC(O)CN2CCN(CCN3C(=O)c4cccc5cccc(c45)C3=O)CC2)c1 (stereo unspecified)	TDP1 cell CPT inconclusive, IL-1B inflam inh -81, DT40 TDP1 no CPT 18µM
CCc1ccccc1NC(=O)Cn1c(=O)n(-c2ccccc2)c(=O)c2oc3ccccc3c21	TDP1 cell CPT inconclusive, DT40 TDP1 no CPT inconclusive (no result: IL-1B inflam inh, ASM inhibitor)
C#C[C@]1(O)CC[C@H]2[C@@H]3CCC4=C(CCC(=O)C4)[C@H]3CC[C@@]21C	TDP1 cell CPT inconclusive, DT40 TDP1 no CPT 7.2µM
CC1CCC/C(=N\NC(=S)NCc2ccccc2)C1 (stereo unspecified)	none
c1ccc2c(C[C@@H]3CNCCN3CCCCC3CCCCC3)cccc2c1	TDP1 cell CPT inconclusive, DT40 TDP1 no CPT inconclusive, TGFb inhibitor inconclusive
CCCCCCc1cc2cc(C(=O)NC)c(=N)oc2cc1O	TDP1 cell CPT inconclusive, DT40 TDP1 no CPT 20.6µM
CC1(C(=O)NS(=O)(=O)c2ccc(F)cc2F)CCN1C(=O)C1(c2ccc(Cl)cc2)CCC1 (stereo unspecified)	none (no result: ASM inhibitor)
CCCC(=O)OC1CC(C)N(C(=O)c2ccccc2)c2ccc(C)cc21 (stereo unspecified)	TDP1 cell CPT inconclusive, DT40 TDP1 no CPT 23µM
CC(C)CC(=O)NC(=S)Nc1ccc(S(=O)(=O)N2CCCC2)cc1	TDP1 cell CPT inconclusive, DT40 TDP1 no CPT inconclusive
CSc1nnc(-c2ccccc2N=Cc2c(C)[nH]n(-c3ccc4ccccc4c3)c2=O)c(=O)[nH]1	TDP1 cell CPT 21µM, DT40 TDP1 no CPT inconclusive
Cc1ccc(C)c(/C=C(\C(=O)O)c2ccc(S(=O)(=O)N3CCCCC3)s2)c1	none
Cc1ccccc1C(=O)Nc1cc(-c2cc(C(C)(C)C)oc2C)nn1C	TDP1 cell CPT inconclusive, IL-1B inflam inh -59, DT40 TDP1 no CPT inconclusive
